Growth inhibition data for 40 molecules are collected here from PubChem BioAssay (NCI).

About 79,000 compounds went through this panel and 15% of them were active in at least one assay; those are over-represented in the sample as a whole. A number with no mark means an inactive call. The source made the active and inactive calls. No stated cut-off is given here; in the data, active means growth inhibition above about 70%; inactive means the rest.

The nature of the test: NCI Yeast Anticancer Drug Screen. Data for the rad50 strain (AID 155).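 Further: 0% = growth of vehicle-only cultures of the same strain.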 The note with it: S. cerevisiae rad50 strain growth inhibition; at 50.0 µM; stronger effect = higher value. As to the method:
Growth inhibition of yeast strains with defined genetic alterations is measured as a screen for potential anti-cancer activity. Selected strains with alterations in DNA damage repair or cell cycle control were exposed to compounds and growth inhibition was measured relative to vehicle treated controls. The strain used in this assay is rad50
Take `O=C1C=CC(=O)C2=C1CCCC2`: the growth inhibition was 17.1%.

Take `CSCC[C@@H]1C(=O)N(C)[C@H](C(C)(C)C)N1C(=O)c1ccccc1`: the growth inhibition was -0.9%.

On to `O=C1C=C[C@H](O)[C@@]2(CO)O[C@@H]12`, for which the growth inhibition is 5.85%.

As for `Cc1ccnc(Nc2nc3ccccc3[nH]2)n1`, the growth inhibition was 7.1%.

On to `C1Cc2onc(-c3noc4c3CCC4)c2C1`, for which the growth inhibition is -11.2%.

As for `CCN(C(C)=O)c1ccc([N+](=O)[O-])cc1`, the growth inhibition is -11.9%.

As for `NC(=O)OCCO`, the growth inhibition is 19.2%.

As to `O=S(=O)(OCCOS(=O)(=O)c1ccccc1)c1ccccc1`, the growth inhibition was 31.9%.

For `O=C1NC(=O)C(c2ccccc2)O1` (stereo not given), the growth inhibition was -3.9%.

`CCN(C(=O)Nc1ccccc1Cl)c1ccccc1`: the growth inhibition is 8.75%.

For `c1cc(CNCCNCc2ccncc2)ccn1`, the growth inhibition is -36%.

In the case of `NS(=O)(=O)c1cc(=O)[nH]c(=O)[nH]1`, the growth inhibition was -12.2%.

For the molecule `CC(=O)N(C(C)=O)c1ccc(C)cc1`, the growth inhibition was -13.7%.

As to `Nc1ncnc2c1ncn2C1OC(CO)C2OC21` (stereo not given), the growth inhibition is -12.6%.

As for `COC1C(=O)CCC2(CO2)C1(O)C1(C)OC1CCC(C)C` (stereo not given), the growth inhibition was -27.1%.

On to `CS(=O)CC(=N\O)/C(CS(C)=O)=N\O` (stereo not given), for which the growth inhibition is 9.7%.

As to `O=S(Cc1ccccc1)/C(=C/NC(=S)Nc1cc(Cl)ccc1Cl)c1ccccc1` (stereo not given), the growth inhibition is 3.6%.

Regarding `CC(=O)NC(CCc1ccc(Cl)c(Cl)c1)c1cccc(O)c(=O)c1` (stereo not given), the growth inhibition was 88.9% (active).

For the molecule `Cc1ccc2nc(-c3ccc(N=Cc4ccccc4O)cc3)sc2c1`, the growth inhibition was 17.7%.

Regarding `O=C(O)CCCCCNC(=O)OCc1ccccc1`, the growth inhibition is 17.7%.

As for `c1ccc(Nc2ccccn2)nc1`, the growth inhibition is -10.2%.

In the case of `O=C(NC1CCCCC1)c1ccc(Cl)cc1`, the growth inhibition is 4.55%.

`O=c1cc(C(F)(F)F)[nH]c(=S)[nH]1`: the growth inhibition was -21.9%.

For `CN1C(=O)NC(c2ccc(Cl)cc2)(c2ccc(Cl)cc2)C1=O`, the growth inhibition was 44.9%.

Consider `Cc1cc(NC(=O)c2ccccc2)c(Cl)cc1N`, for which the growth inhibition is -26.4%.

Regarding `COc1cc(OC)c(NC(=O)C(Sc2nc(C)cc(C)c2C#N)c2ccccc2)cc1Cl` (stereo not given), the growth inhibition is -6.3%.

With `COc1ccc(Br)c2c1C(=O)CC2`, the growth inhibition was 43.6%.

Consider `C=C1C(=O)C2CCC1C2` (stereo not given), for which the growth inhibition was 32.4%.

For the molecule `CC(=O)OCC1CCC(COC(C)=O)CC1` (stereo not given), the growth inhibition was 9.75%.

As for `CCN1CCCC(N2c3ccccc3Sc3ccccc32)C1` (stereo not given), the growth inhibition is -9.15%.

As to `Cc1cc(CO)c(O)c(CO)c1`, the growth inhibition was 8.15%.

For `Nc1nc2nnc(-c3ccccc3)c(-c3ccccc3)n2n1`, the growth inhibition was 12.8%.

As to `CCN(CC)CCOC(=O)Nc1c(C(C)C)cccc1C(C)C`, the growth inhibition is -2.7%.

Take `O=C1C=Cc2ccccc2/C1=C/c1[nH]c(=O)[nH]c1O`: the growth inhibition is -21.1%.

On to `CC(C)OCC(CCl)OC(=O)Nc1ccccc1` (stereo not given), for which the growth inhibition is 49.1%.

Regarding `CCOC(=N)CC(=O)Nc1cccc(C)c1Cl`, the growth inhibition is -2.85%.

Regarding `Cc1ccc(C)c(CCO)c1`, the growth inhibition is -22.1%.

On to `O=C(O)C1CSC(c2ccccc2)N1` (stereo not given), for which the growth inhibition was 1.95%.

For `ClCC(Cl)[C@@H]1CC2C=CC1C2` (stereo not given in full), the growth inhibition was 2.85%.

On to `CCCCCCCCCc1ccc(OC(C)=O)cc1`, for which the growth inhibition is 99.3% (active).
